# HIV RNase H inh-1: HIV-1 RT RNase H inhibitors, primary screen, biochemical, fluorescence | Gag-Pol polyprotein (Human immunodeficiency virus type 1 group M subtype B (isolate … | RT-RNase H RNA/DNA duplex cleavage | inhibition, % at 10 µM | hit rate 1.9% among 65,000; in the data active = inhibition above about 50%
# HIV RNase H inh-2: HIV-1 RT RNase H inhibitors, retest, confirmation, biochemical; shares compounds with HIV RNase H inh-1; hit rate 39% among 1,000; Recombinant RT RNase H, fluorescent RNA/DNA duplex cleavage; inhibition, % at 10 µM; AID 651, 2007; in the data active = inhibition above about 48%; inconclusive = no clear call, values can overlap the other calls
# An asterisk follows results filed as active; ? = inconclusive. The sample as a whole holds a higher share of hits than the screen did.
SMILES,HIV RNase H inh-1,others
CC(=O)Oc1ccc(N2C(=O)C3C(C2=O)C2(C)C=CC3(C)O2)cc1 (stereo not given),55.7*,HIV RNase H inh-2=43.1
Cc1ccc(C(=O)CC(C(=O)O)n2cccn2)cc1 (stereo not given),-0.8,
CNC(=O)CN(c1ccc(C(C)C)cc1)S(C)(=O)=O,-4.8,
OCCn1c(CSc2nc3ccccc3n2CCO)nc2ccccc21,-6.0,
O=C(O)c1ccc(CSc2nnnn2C2CCCCC2)cc1,-8.3,
CCCC(=O)Nc1ccc(Cl)c(NC(=O)c2ccco2)c1,-3.0,
CCSc1ccccc1C(=O)Nc1cccnc1,20.9,
O=C(NCc1ccco1)c1cccc(S(=O)(=O)N2CCCCC2)c1,-22.1,
CCOc1ccc2sc(NS(=O)(=O)c3ccc(OC)c(OC)c3)nc2c1,-17.0,
CSc1nc(SCC(=O)NCc2ccco2)c2c3c(sc2n1)CN(C)CC3,10.5,
NC(=O)CN(c1ccccc1)C1SC(=O)N(Cc2ccccc2)C1=O (stereo not given),2.1,
COC(=O)c1cc(Br)c(=O)n(-c2cc(C)on2)c1,-11.3,
Clc1ccc2nc(CN3CCCc4ccccc43)cn2c1,-23.8,
CCCCOc1[nH]c2nc(-c3ccco3)n(Cc3ccco3)c(=N)c2c1C#N,11.5,
COc1ccc(OC)c(N(CC(=O)Nc2ccc3c(c2)OCCO3)S(C)(=O)=O)c1,-3.1,
Cn1cnnc1SCC(=O)Nc1sc2c(c1C(N)=O)CCC2,75.4*,HIV RNase H inh-2=11.0
COc1ccc(OC)c(C2CC(=O)N3CN(c4ccc(C)c(Cl)c4)CSC3=C2C#N)c1 (stereo not given),-5.5,
O=C(NCC(=O)N(CC1CCCO1)C(C(=O)NC1CCCC1)c1cccnc1)c1ccco1 (stereo not given),-12.9,
O=C(CSc1nnnn1-c1ccc2c(c1)OCCO2)Nc1nc2c(s1)CCCC2,-4.9,
CN1CCCCCC1=NC1=C(C#N)CCCC1,-5.1,
CC1=C(C#N)C(c2cn(-c3ccccc3)nc2-c2cccs2)C(C#N)=C(C)N1,3.7,
Clc1ccc(-c2nnc3sc(-c4ccc(Br)o4)nn23)cc1,47.6,
COc1ccc(NC(=O)Cn2nnc(-c3ccccc3N)n2)cc1OC,7.7,
COc1nc(-c2ccc(Cl)cc2)ccc1-c1noc(-c2ccncc2)n1,63.9*,HIV RNase H inh-2=47.6
COc1ccc(C2=NCC(CSc3nnc(-c4ccc5c(c4)OCO5)o3)S2)cc1 (stereo not given),-22.6,
SMILES,HIV RNase H inh-1,others
COc1ccc(CCn2c(C)cc3c(c2=O)C(c2ccc4c(c2)OCO4)C(C#N)=C(N)O3)cc1OC (stereo not given),-9.9,
Cc1ccc(O)c(C(=O)c2cnc3c(c2)CN(CCC(C)C)C(=O)N3)c1,62.9*,HIV RNase H inh-2=?
COC(=O)c1ccc2c(c1)N(Cc1nc(-c3ccc(Cl)cc3)oc1C)C(=O)C1CCCN21 (stereo not given),77.8*,HIV RNase H inh-2=96.0*
O=C(c1ccccc1OCc1ccccc1Br)N1CCN(c2ncccn2)CC1,-17.6,
CC(=O)Nc1ccc(S(=O)(=O)c2ccc(N)cc2)cc1,-5.3,
Cn1c(=O)c2c(nc(SC3C(=O)CC(C)(C)CC3=O)n2C)n(C)c1=O,-2.1,
CCC(C)c1ccc(O)c(NC(=O)c2ncn[nH]2)c1 (stereo not given),12.7,
COc1ccc(Cl)cc1N1CC(c2nc3ccccc3[nH]2)CC1=O (stereo not given),-5.7,
CCOc1cc2[nH]c(=O)n(CCC(=O)NCCc3ccc(OC)c(OC)c3)c(=O)c2cc1OCC,-0.2,
Cc1cc(NC(=O)CSc2nc3ccccc3c(=O)n2Cc2ccc(F)cc2)no1,68.0*,HIV RNase H inh-2=21.7
CCCn1nnnc1SCC(=O)c1ccc2c(c1)OCCO2,-3.5,
Cc1ccc(N2CC(C(=O)OCc3ccccc3)CC2=O)cc1 (stereo not given),-74.3,
Cc1nc(CSc2nnc3scc(-c4ccc(Cl)cc4)n23)cs1,-81.0,
CN(C)c1nc(Oc2ccc(N)cc2)nc(N(C)C)n1,-7.0,
Cc1ccc(N2C(=O)[C@@H]3C(c4ccc(F)cc4)=NO[C@@H]3C2=O)cc1,2.4,
O=C(NCc1ccncc1)Nc1ccc(F)cc1,-3.1,
Cc1cc(=O)[nH]c(SCC(=O)NCc2ccco2)n1,9.0,
CCCCCCNC(=O)Cc1nc2nc(C)cc(C)n2n1,-2.2,
O=C(CSc1nc2ccccc2[nH]1)NCCN1CCCCC1,-12.9,
O=C(CSC1=NS(=O)(=O)c2ccccc21)Nc1ccccc1,55.1*,HIV RNase H inh-2=7.2
C=CCOc1ccccc1/C=c1\sc2nc(=O)c(C)nn2c1=O,13.4,
CCCCC(=O)NC(Nc1nc(C2CC2)cs1)(C(=O)OCC)C(F)(F)F (stereo not given),10.6,
CCOc1cc2[nH]c(=O)n(CCCCC(=O)NCc3ccco3)c(=O)c2cc1OCC,-7.3,
Cc1ccc(-c2nnc(N3CCCCC3)c3ccccc23)cc1S(=O)(=O)N1CCN(C)CC1,-12.3,
COc1cc(Cl)c(S(=O)(=O)NCc2cccnc2)cc1Cl,-2.5,
SMILES,HIV RNase H inh-1,others
COC(=O)c1sccc1NC(=O)CN1CCN(c2ccc(F)cc2)CC1,-7.9,
COc1ccc(-c2nnc3sc(-c4c(OC)cccc4OC)nn23)cc1,2.0,
N#CC1=C(N)SC(N)=C(C#N)C1CCc1ccccc1,71.9*,HIV RNase H inh-2=1.9
COc1ccccc1N1CCN(C(=O)c2cc(-c3ccco3)on2)CC1,-24.3,
O=C(NCCC1=CCCCC1)C1CCCN(c2nc3ccccc3o2)C1 (stereo not given),-5.1,
CC(C)OC(=O)CSc1nnc(-c2ccc(C(C)(C)C)cc2)n1N,82.4*,HIV RNase H inh-2=63.4*
Nc1ccc2nn(-c3cccc4ccccc34)nc2c1,10.7,
COc1ccc(N2C(=O)C3CCCN3C2c2ccccc2Cl)cc1 (stereo not given),-12.7,
CCN(CC(=O)Nc1ccc2c(c1)CCC2)Cc1nc2ccccc2c(=O)[nH]1,1.0,
CCCCCSc1nc2c(c(=O)[nH]c(=O)n2C)n1CC,72.8*,HIV RNase H inh-2=41.9
CCOC(=O)c1c(C)[nH]c(C)c1C(=O)CSc1nnnn1-c1ccccc1,-41.1,
Cc1cc(C2C(C#N)=C(N)SC(N)=C2C#N)c(C)s1,44.6,
Cc1ccccc1C(=O)Nc1cccc(NC(=O)Cn2cnc3c(=O)n(C)c(=O)n(C)c32)c1,6.1,
CS(=O)(=O)NCCOc1ccc(S(=O)(=O)N2CCCc3ccccc32)cc1,-12.9,
O=C(NC1CCCC1)c1ccc2nc(-c3ccco3)c(-c3ccco3)nc2c1,82.8*,HIV RNase H inh-2=3.7
O=C(NCC(=O)N(Cc1cccs1)C(C(=O)NC1CCCC1)c1ccco1)c1cccs1 (stereo not given),1.0,
O=C(Oc1ccccc1)c1c(Cl)cccc1P(=O)(O)O,-2.9,
CC(=O)c1cc2c(cc1NC(=O)CN1CCCCC1C)OCO2 (stereo not given),-0.5,
COc1ccc(OC)c(CCNC(=O)Cn2sc3nc(C)cc(C)c3c2=O)c1,97.3*,HIV RNase H inh-2=56.6*
COCCn1nnnc1C(c1ccc(O)c(OC)c1)N1CCc2ccccc2C1 (stereo not given),61.2*,HIV RNase H inh-2=-2.9
COc1cccc(OC)c1OCCCc1c(C)n[nH]c1C,-12.3,
COc1ccc(-n2c(Cn3c(=O)sc4ccccc43)nnc2SCC(=O)N2CCCC2)cc1,-8.4,
Cc1ccc(-c2cc(C(F)(F)F)n3ncc(C(=O)NCc4ccco4)c3n2)cc1,62.6*,HIV RNase H inh-2=42.0
Cc1cc(C(=O)Nc2sc(C)c(C)c2C#N)no1,23.1,
CCOc1cc2[nH]c(=O)n(CC3CCC(C(=O)NC(C)CC)CC3)c(=O)c2cc1OCC (stereo not given),-0.1,
Cc1ccc(-c2nnn(CC(=O)Nc3ccc4nn(-c5ccccc5)nc4c3)n2)o1,76.2*,HIV RNase H inh-2=?

# From PubChem BioAssay
